CYP2C19 inhib = blocks human cytochrome P450 2C19; P33261; CYP2C19 Supersomes, luciferin-H EGE luminescence, 30 min; inhibition, % at 5 µM; actives 21% (n = 96,000);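 active = CYP2C19 inhibition above a set limit at 5 µM in the primary screen, cut at about 50% in these data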;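 note: plate controls were negative control wells for no effect and 2.5 mM tranylcypromine positive control for full effect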
CYP2C9 inhib = inhibitors of human CYP2C9; P11712; CYP2C9 Supersomes, luciferin-H conversion, luminescence; inhibition, % at 5 µM; actives 20% (n = 96,000);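 active = blocking of liver enzyme CYP2C9 beyond about 50% at 5 µM, limit read from the data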
Target sequence (P11712 whole entry, looked up): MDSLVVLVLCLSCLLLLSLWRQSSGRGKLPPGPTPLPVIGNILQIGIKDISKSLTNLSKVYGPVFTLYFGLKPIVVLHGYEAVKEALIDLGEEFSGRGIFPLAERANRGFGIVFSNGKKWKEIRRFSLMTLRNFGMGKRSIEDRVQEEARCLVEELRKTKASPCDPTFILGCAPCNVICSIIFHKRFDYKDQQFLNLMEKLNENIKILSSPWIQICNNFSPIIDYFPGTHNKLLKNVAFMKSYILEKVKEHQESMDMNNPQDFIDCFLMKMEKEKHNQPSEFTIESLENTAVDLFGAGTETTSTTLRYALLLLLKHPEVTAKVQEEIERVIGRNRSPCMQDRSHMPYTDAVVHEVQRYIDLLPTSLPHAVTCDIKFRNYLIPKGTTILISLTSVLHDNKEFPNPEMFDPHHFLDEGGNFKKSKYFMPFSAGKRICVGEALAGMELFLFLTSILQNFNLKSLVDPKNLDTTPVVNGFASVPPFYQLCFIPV
CYP2C9 act = increases human cytochrome P450 2C9 activity; P11712; recombinant CYP2C9, luciferin-H conversion, luminescence; hits give high values; factor 1 = untreated enzyme, 0 = blocked; activation factor at 5 µM; actives 1.4% (n = 96,000); AID 1024;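 active = activation factor of 2 or more for CYP2C9 at a 5 µM dose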;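 note: 0 = sulfaphenazole-blocked wells and 1 = vehicle-only wells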
sEH activator = soluble epoxide hydrolase (human) activation | purified human sEH enzymatic activity, activator screen | activation, % at 2 µM | P34913 | actives 0.04% (n = 91,000); in the data active = activation above about 37%
sEH inh = soluble epoxide hydrolase (human) inhibition | recombinant human sEH enzymatic activity assay | inhibition, % at 2 µM | actives 0.34% (n = 91,000) | AID 707; in the data active = inhibition above about 80%
CYP2C19 act = cytochrome P450 2C19 (human) activation; P33261; activation factor at 5 µM; recombinant CYP2C19, luciferin-H EGE luminescence; hits give high values; 0 = fully inhibited enzyme, 1 = untreated enzyme; 96,000 tested, under 10 active;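 active = activation factor of at least 2 at 5 µM in the primary screen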;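 note: 0 = wells with 2.5 mM tranylcypromine and 1 = vehicle-only wells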
* marks the source's active call; other numbers are inactive results; nt = not tested or not shown. The list is not random: actives were taken first. Their share in the collection is about 27%.

SMILES	CYP2C19 inhib	CYP2C9 inhib	CYP2C9 act	sEH activator	sEH inh	CYP2C19 act
CCOC(=O)N1CCN(c2nc(C)c3c(n2)CC(C)CC3=O)CC1 (configuration not stated)	39	52*	0.5	17	-16	0.6
O=C1Nc2ccccc2C1=Nc1ccc(-c2nnc3n2CCCCC3)cc1	-5	-16	1.2	nt	nt	1
COC(=O)c1ccccc1NC(=O)CSc1nnc(-c2ccc(OC)cc2)n1C	nt	nt	nt	1	4	nt
CSc1ccc(S(=O)(=O)Nc2c(C)cccc2C)cc1	40	16	0.8	-13	13	0.6
CCOc1ccc(NC(=O)CSc2n[nH]c(=O)n2-c2ccccc2)cc1	25	-36	1.4	-4	7	0.7
CC(C)(C)OC(=O)NCCc1nnc(SCc2ccc(Cl)cc2Cl)o1	60*	75*	0.2	6	-6	0.4
Cn1cccc1C(=O)N1CCN(c2cccc(C(F)(F)F)c2)CC1	76*	22	0.8	-10	12	0.2
COc1cc(C(C(=O)NC2CCCCC2)N(Cc2cccs2)C(=O)Cc2c[nH]c3ccccc23)cc(OC)c1OC (configuration not stated)	73*	58*	0.4	11	-8	0.3
CCS(=O)(=O)C(=C(Nc1ccc(OC)cc1)Nc1ccc(OC)cc1)S(=O)(=O)CC	2	-7	1.1	-3	3	1
CCn1c(NCc2ccc3c(c2)OCO3)nc2ccccc21	73*	21	0.8	2	0	0.3
O=C1C(c2ccncc2)N(CCC2=CCCCC2)C(=O)CN1C1CCCCC1 (configuration not stated)	53*	54*	0.5	-7	5	0.5
CCOC(=O)c1cc2occc2n1CC(=O)NCCOC	nt	nt	nt	-22	24	nt
COc1cc(NS(=O)(=O)c2ccc(F)cc2)c(OC)cc1NC(C)=O	99*	67*	0.3	-2	2	0
O=C(c1cc2c(s1)CCCCC2)N1CCN(c2ncccn2)CC1	69*	92*	0.1	-7	5	0.3
CN(C)Cc1cn(CCC(=O)O)c2ccccc12	nt	nt	nt	2	-3	nt
COC(=O)c1sc(NC(=O)C(C)C)c(C(=O)OC)c1C	53*	27	0.7	12	-12	0.5
c1ccc(Oc2cccc(OCCCn3cncn3)c2)cc1	100*	94*	0.1	13	-15	0
COC(=O)CSC1=C(C#N)C(c2ccc(F)cc2)CC(=O)N1 (configuration not stated)	72*	90*	0.1	10	-8	0.3
Cc1nc2c(sc3nc4c(cc32)COC(C)(C)C4)c(=O)n1Cc1ccccc1	28	40	0.6	-9	8	0.7
O=C(Nc1ccc2c(c1)OCCO2)C1CCN(S(=O)(=O)c2ccc3c(c2)OCCO3)CC1	16	-73	1.7	-45	44	0.8
Cc1cccc(-c2cc(C(=O)NCCCn3ccnc3)c3ccccc3n2)c1	87*	100*	0	4	0	0.1
O=C(OCc1ccccc1)N1CCOCCOCCN(C(=O)OCc2ccccc2)CCOCCOCC1	27	84*	0.2	20	-17	0.7
O=C(COc1ccc(S(=O)(=O)NC2CCCCC2)cc1Cl)N1CCN(c2ccccc2)CC1	68*	100*	0	3	-4	0.3
COc1ccc(C(=O)Nn2c(SCC(=O)c3ccccc3)nc3ccccc3c2=O)cc1	-3	37	0.6	-3	2	1
O=C1CCCCCN1C(=O)c1cccc(C(=O)N2CCCCCC2=O)c1	11	0	1	nt	nt	0.9
SMILES	CYP2C19 inhib	CYP2C9 inhib	CYP2C9 act	sEH activator	sEH inh	CYP2C19 act
O=C(NCc1ccccc1)c1ccc(C2SCC(=O)N2Cc2ccccc2)cc1 (configuration not stated)	nt	nt	nt	-22	26	nt
CC(C)(C)OC(=O)NCCc1nnc(SCc2c(Cl)cccc2Cl)o1	92*	72*	0.3	-3	6	0.1
O=C(c1ccco1)c1cn(CC(=O)N2CCCc3ccccc32)c2ccccc12	98*	100*	0	-1	3	0
Cc1nn(C)c(C)c1NC(=O)Nc1cccc(C(F)(F)F)c1	4	3	1	-3	2	1
Cc1ccc2cccc(SCC(=O)NCc3ccco3)c2n1	82*	-51	1.5	nt	nt	0.2
Cc1[nH]c2ccccc2c1Cc1nnc(SCC(N)=O)o1	-2	-45	1.5	nt	nt	1
Cc1cccc(OCC(=O)Nc2cccc(-c3nnc(-c4ccccc4)o3)c2)c1C	74*	90*	0.1	-8	10	0.3
COc1ccc(C(=O)Nn2cnc3ccccc3c2=O)c(OC)c1	24	-6	1.1	-10	7	0.8
O=C(NCCCn1ccnc1)C(F)(F)C(F)(F)C(=O)NCCCn1ccnc1	16	98*	0	-15	16	0.8
CC1=C(C(=O)OCc2ccc3c(c2)OCO3)C(c2ccccc2OCc2ccccc2)NC(=O)N1 (configuration not stated)	30	99*	0	6	-7	0.7
CC(NS(=O)(=O)c1ccc(OCC(=O)N2CCOCC2)c(Cl)c1)c1ccccc1 (configuration not stated)	49	64*	0.4	4	-1	0.5
COc1ccc(S(=O)(=O)NCC(=O)N(CC(=O)NCC2CCCO2)c2c(C)cccc2C)cc1 (configuration not stated)	20	68*	0.3	-11	10	0.8
COc1ccc(OC)c(NC2c3ccccc3C(=O)N2Cc2ccc3c(c2)OCO3)c1 (configuration not stated)	43	42	0.6	4	-5	0.6
Nc1ncnc2c1ncn2CCOc1ccccc1	4	-13	1.1	3	1	1
O=C(Nc1ccccc1)NC1CCN(Cc2nnnn2C2CCCCC2)CC1	3	10	0.9	-68	67	1
O=C(c1cc2c(s1)-c1ccccc1S(=O)(=O)C2)N1CCN(Cc2ccccc2)CC1	43	33	0.7	nt	nt	0.6
Cc1cc(C)n(C2CCCCC2OC(=O)c2ccccc2F)n1 (configuration not stated)	38	41	0.6	0	4	0.6
O=C(c1ccc(S(=O)(=O)N2CCCCC2)cc1)N1CCCc2ccccc21	27	76*	0.2	3	0	0.7
O/N=C1/CCCSc2ccccc21	-8	-2	1	-5	3	1.1
CC(=O)N(CCC(Cc1ccccc1)c1ccc2c(c1)OCO2)Cc1ccc(Cl)cc1 (configuration not stated)	76*	75*	0.2	-9	11	0.2
CC(C)Oc1ccc(S(=O)(=O)N(C(C)C)C(C)C)cn1	nt	nt	nt	7	-4	nt
COc1ccc(Cn2c(/C=C/c3ccccc3)nc3ccccc32)cc1	38	91*	0.1	nt	nt	0.6
O=C(c1cccc(S(=O)(=O)N2CCOCC2)c1)N1CCN(c2ccc(F)cc2)CC1	14	10	0.9	19	-18	0.9

Screens: PubChem, several laboratories
